In PubChem BioAssay AID488969 (Vanderbilt High Throughput Screening Facility, 2010):
Over roughly 110,000 compounds, “z-score” has its median near -0.1; the highest 2% begin near 2. Many of the other results were omitted from the sample, so the highest values are more common in it than they were. The source made the active and inactive calls.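 How the source made its calls: active means z-score in the third read window above 3 or below -3; inactive means the rest.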

Target: Metabotropic glutamate receptor 8 (Rattus norvegicus) (UniProt P70579)
Test: rat mGluR8 modulators via GIRK flux, primary screen, cell-based, thallium flux, HTS (AID 488969)
Settings: HEK293 rat mGluR8, GIRK (G protein-gated inwardly rectifying potassium channel) thallium flux, FluoZin2; at 10 µM; stronger effect = higher value; submaximal glutamate (EC20) added with thallium

Sequence of Metabotropic glutamate receptor 8 (Rattus norvegicus) (P70579 whole entry, looked up): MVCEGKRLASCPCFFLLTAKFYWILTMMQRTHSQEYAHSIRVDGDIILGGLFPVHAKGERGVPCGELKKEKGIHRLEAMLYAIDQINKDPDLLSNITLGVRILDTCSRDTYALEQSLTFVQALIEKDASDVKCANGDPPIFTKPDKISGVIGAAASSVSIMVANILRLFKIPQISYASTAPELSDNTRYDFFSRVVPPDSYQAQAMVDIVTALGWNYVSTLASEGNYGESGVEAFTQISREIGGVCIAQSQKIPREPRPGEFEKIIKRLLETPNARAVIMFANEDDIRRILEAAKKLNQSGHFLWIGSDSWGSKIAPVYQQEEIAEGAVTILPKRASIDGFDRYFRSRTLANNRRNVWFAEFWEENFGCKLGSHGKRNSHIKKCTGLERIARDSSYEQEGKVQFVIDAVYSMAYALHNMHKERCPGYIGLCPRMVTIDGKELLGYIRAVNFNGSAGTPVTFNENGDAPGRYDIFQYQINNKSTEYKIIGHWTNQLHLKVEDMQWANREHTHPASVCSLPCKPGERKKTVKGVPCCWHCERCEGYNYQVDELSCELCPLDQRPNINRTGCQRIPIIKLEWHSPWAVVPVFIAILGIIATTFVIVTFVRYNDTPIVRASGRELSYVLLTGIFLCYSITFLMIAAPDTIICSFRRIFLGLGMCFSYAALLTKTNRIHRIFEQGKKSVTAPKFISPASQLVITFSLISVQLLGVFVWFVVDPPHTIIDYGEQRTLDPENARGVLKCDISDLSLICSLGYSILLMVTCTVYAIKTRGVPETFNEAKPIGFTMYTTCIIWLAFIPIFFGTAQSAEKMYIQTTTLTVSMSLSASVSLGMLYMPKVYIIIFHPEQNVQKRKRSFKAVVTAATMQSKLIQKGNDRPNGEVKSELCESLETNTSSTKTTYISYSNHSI

| Structure (SMILES) | z-score |
| --- | --- |
| CN1CCN(Cc2cccc(Oc3ccc(Cl)cc3)c2)CC1 | 4 (active) |
| O=[N+]([O-])c1ccc(NC(=S)NCCc2ccc(Cl)cc2)cc1 | 0.129 |
| Cc1noc(/C=C/N(C)C)c1S(=O)(=O)N(C)CC(=O)NC1CCCCC1 | 2.18 |
| Cc1cc(NC(=O)CCC(=O)NNC(=O)c2ccc(C(C)(C)C)cc2)no1 | -0.141 |
| c1ccc(OCCCN2CCCC2)cc1 | 0.00842 |
| CCn1c(C)c(C2=CCN(S(=O)(=O)c3ccc(C)cc3)CC2)c2ccccc21 | 0.0891 |
| O=C(CCc1ccccc1)NC(=S)Nc1cccc(Br)c1 | 0.0148 |
| COc1ccc(C2c3c(ccc4ccccc34)Oc3ncn4nc(Cc5ccc(OC)c(OC)c5)nc4c32)cc1 (stereo not given) | -0.169 |
| Cc1cccc(NC(=S)NNC(=O)c2csc3c2CCCC3)c1 | 14 (active) |
| CCC(=O)Nc1nnc(-c2ccc(OC)cc2)o1 | -0.442 |
| CCOC(=O)/C=C1\CC(=O)Nc2cc(C)c(C)cc2N1 | 0.197 |
| CCOc1nc(Nc2ccc(OC)cc2)nc(OCC)n1 | -1.62 |
| Cc1ccc2c(c1)NC(=O)CC(c1ccccc1)=N2 | 8.23 (active) |
| Cc1cccc(-n2nc3c([n+]2[O-])CCc2nonc2-3)c1C | -0.912 |
| Cc1ccc(-c2nnc(SCC(=O)N3CCN(c4ccccc4)CC3)o2)cc1 | -1.07 |
| CNS(=O)(=O)c1cccc(C(=O)OC2CCCCC2=O)c1 (stereo not given) | 2.06 |
| O=C(NCCc1ccccc1)c1cccnc1 | -0.0437 |
| CCCCN(CCCC)S(=O)(=O)c1ccc(C(=O)Nc2nnc(COC)o2)cc1 | 1.03 |
| Cn1c(N2CCN(C(=O)NC34CC5CC(CC(C5)C3)C4)CC2)nc2ccccc21 | -0.317 |
| O=C(Nc1ccc2nc(-c3ccc(Br)o3)[nH]c2c1)c1cccs1 | -0.969 |
| CCCCn1nnnc1SCC(=O)c1cc(Cl)ccc1OC | -1.36 |
| Cc1cc(NC(=O)c2ccc(COc3ccc(Cl)c(C)c3)o2)no1 | -0.225 |

| Structure (SMILES) | z-score |
| --- | --- |
| Cn1cc(CNC(=O)C2CCCCC2)cn1 | -0.556 |
| C=C(C)CNC(=S)N/N=C/C1=CCC2CC1C2(C)C (stereo not given) | 0.611 |
| CC(C)N=c1scc(-c2cccs2)n1/N=C/c1ccc(O)c(O)c1O | 4.07 (active) |
| Cc1cccc(N2CCN(C(=O)COc3ccc4c(c3)CCC4)CC2)c1C | -0.161 |
| O=C(NCc1cc(C(F)(F)F)cc(C(F)(F)F)c1)C1CC(c2c(Cl)cccc2Cl)=NO1 (stereo not given) | -0.111 |
| COC(=O)c1cc(-c2ccccc2)on1 | -1.87 |
| COc1ccc(Cl)cc1C(=O)NNC(=S)NC(=O)c1cc(-c2ccc(Cl)cc2)nc2ccccc12 | 0.219 |
| CCOC(=O)c1cnc2ccc(OCC)cc2c1N1CCN(c2ccccc2OC)CC1 | -0.8 |
| Cc1ccc(S(=O)(=O)NC2CCCC2)cc1C | -0.157 |
| O=C(CCSc1ccccc1)N1CCN(C(=O)c2ccco2)CC1 | -0.515 |
| Cc1ccc(C(=O)NC(=S)Nc2ccc3c(c2)OCCO3)c(C)c1 | 2.7 |
| O=C(NCc1ccco1)c1sc(=S)n2c1[nH]c(=O)c1ccccc12 | 2.75 |
| O=C(CCn1c(=S)[nH]c2ccccc2c1=O)N1CCOCC1 | 0.695 |
| Cc1ccc(OCC(=O)NNC(=O)c2cccnc2)cc1 | 0.0457 |
| O=C(/C=C/c1ccccc1)/C=C/c1ccccc1 | -0.389 |
| Nc1nc(SCC(=O)N2CCCC2)[nH]c(=O)c1NC(=O)c1ccco1 | 0.975 |
| Cc1cc(=O)n2[nH]c(-c3ccccc3)cc2n1 | -0.312 |
| CCCNC(=O)Cn1cnc2sc(C(=O)N3CCN(c4ccc(F)cc4)CC3)c(C)c2c1=O | -0.159 |
| CC(Oc1ccc(Cl)cc1Cl)C(=O)NCCN1CCOCC1 (stereo not given) | 0.00607 |
| CC1CCN(c2ccccc2NC(=S)NC(=O)c2ccco2)CC1 | 3.89 (active) |
| CCCCn1nnc(NC(=O)c2ccc(-c3cccc(Cl)c3)o2)n1 | -0.581 |
| Cc1cccc(NC(=O)c2cc(Cl)nc3ccccc23)c1 | -0.228 |

| Structure (SMILES) | z-score |
| --- | --- |
| CC(C)Cn1c(=O)c(C(=O)N/N=C/c2cccc(F)c2)c(O)c2ccccc21 | 0.163 |
| O=[N+]([O-])c1ccc(/C=N/NC(=S)Nc2ccccc2)o1 | 2.92 |
| Cc1ccc(OCC(=O)Nc2ccccc2N2CCOCC2)c(C)c1 | 0.00977 |
| O=C(CSc1ccccc1)Nc1ccc(N2CCOCC2)cc1 | 0.00596 |
| O=C(COc1ccccc1)NC(=S)Nc1cccc(NC(=O)c2ccccc2Cl)c1 | -0.164 |
| CCOC(=O)c1c(NC(=S)Nc2ccc(C)cc2)sc2c1CCC2 | -0.0357 |
| CCOC(=O)Cn1c(=O)oc2cc(S(=O)(=O)NCCCc3ccccc3)ccc21 | 3.36 (active) |
| CC(C)(C)c1nnc(N/N=C/c2ccccc2O)n(N)c1=O | -0.149 |
| Cc1cc(/C=c2/sc3nc4ccccc4n3c2=O)c(C)n1-c1ccccn1 | 6.08 (active) |
| O=C(CCSCc1ccc(Cl)cc1)NCCC1=CCCCC1 | -0.242 |
| O=C(Nc1nnc(C(F)(F)F)s1)C1COc2ccccc2O1 (stereo not given) | -0.109 |
| O=C(NCCC1=CCCCC1)C(=O)NCc1ccccc1 | -0.143 |
| COc1ccc(/C=N/NC(=O)c2ccccc2O)cc1CSc1ccccn1 | 0.779 |
| CC(C)NC(=S)NN(c1ccccc1)c1ccccc1 | 2.38 |
| Cc1cccc(C(=O)N2CCC(Cc3ccccc3)CC2)c1[N+](=O)[O-] | 8.23 (active) |
| COc1ccc(OC)c(-c2cc(C(=O)Nc3cc(C)on3)no2)c1 | 0.941 |
| Cc1nc2ccccc2n1CC(O)Cn1c2ccccc2c2ccccc21 (stereo not given) | 0.752 |
| Clc1ccc(N=c2ssnc2Cl)cc1 | -0.0573 |
| O=C(NC1(C(F)(F)F)NC(=O)N(Cc2cccnc2)C1=O)c1ccncc1 (stereo not given) | 2.13 |
| O=C(Nc1ncc(Br)s1)C(Cc1ccccc1)n1cccc1 (stereo not given) | 7 (active) |
| Cn1c(/C=N/NC(=O)c2ccccc2)nc2ccccc21 | 0.298 |
| CCOC(=O)C1=C(C)N(C)C(=O)NC1c1cc2c(cc1Br)OCO2 (stereo not given) | 1.61 |

| Structure (SMILES) | z-score |
| --- | --- |
| COC(=O)c1c(C)[nH]c(C(=O)OCC(=O)NCC(C)C)c1C | -0.00108 |
| CC(C)CCNC(=S)Nc1ccc(F)cc1 | 0.97 |
| O=C(OC1CCCCC1=O)c1cccc(S(=O)(=O)NCc2ccccc2)c1 (stereo not given) | -0.182 |
| CCCCn1c(C(C)O)nc2ccccc21 (stereo not given) | -0.321 |
| O=C(NC(=S)N1CCN(c2ccc([N+](=O)[O-])cc2)CC1)c1ccc(F)cc1 | 9.01 (active) |
| O=C(NCc1ccccn1)c1cc(-c2ccc(-c3ccccc3)cc2)nc2ccccc12 | -0.368 |
| COc1ccc2c(Cl)c(C(=O)NCCCn3ccnc3)sc2c1 | -0.0695 |
| Cc1cc(C)nc(NS(=O)(=O)c2ccc(NC(=O)CN3C(=O)c4ccccc4C3=O)cc2)n1 | 0.113 |
| CCNC(=S)NNC(=O)c1csc2c1CCCC2 | -0.209 |
| C=CCSC1=N/C(=C\c2ccsc2)C(=O)S1 | -0.538 |
| COc1ccc(CCNC(=O)COc2ccc(S(=O)(=O)NCC(C)C)cc2Cl)cc1OC | -0.464 |
| COC(=O)c1c(NS(=O)(=O)c2ccc(C)cc2)sc2c1CCC(C)C2 (stereo not given) | 7.28 (active) |
| CCOc1ccc(-n2nnnc2-c2nc3ccccc3s2)cc1 | -0.319 |
| CCOC(=O)c1nnn(CC(=O)Nc2cccc(Cl)c2C)c1C(=O)OCC | 2.12 |
| COc1ccccc1C(=O)NCc1ccccc1 | -0.524 |
| O=C1Nc2ccccc2S/C1=C/Nc1cccc(Cl)c1 | -0.29 |
| COc1ccc(Cl)cc1NC(=O)CN(C)C1CCCCC1 | 0.225 |
| Cc1ccc(C2C(C#N)=C(N)Oc3n[nH]c(-c4ccccc4)c32)o1 (stereo not given) | -0.499 |
| Cc1ccc(OCC(=O)N/N=C\c2ccncc2)c(C)c1 | 1.4 |
| CCn1c(=NC(=O)CSC(C)=O)sc2cc(OC)ccc21 | 0.477 |
| COC(=O)c1cc2ccccn2c2c(C(=O)OC)c(C(=O)OC)cc1-2 | 0.219 |
| CCOC(=O)c1ccc2nc(NC(=O)c3ccco3)sc2c1 | -0.0743 |

| Structure (SMILES) | z-score |
| --- | --- |
| CC(=O)N1CN(C2CC(C)(C)NC(C)(C)C2)Cc2c1sc1c2CCCC1 | 0.426 |
| O=C(NN=C1c2ccccc2-c2ccccc21)c1cccc(Br)c1 | 4.19 (active) |
| CC(C)(C)c1ccc(C(=O)NNC(=O)C(=O)N2CCCCC2)cc1 | 0.478 |
| O=C(CSc1nncs1)NCc1ccc2c(c1)OCO2 | -0.652 |
| O=C(CNC(=O)c1ccccc1F)N/N=C/c1cc(Br)ccc1OC(=O)/C=C/c1ccco1 | -0.338 |
| C=CCN1C(=Nc2cccnc2)SCC1(O)c1ccc(C)cc1 (stereo not given) | 2.38 |
| CCN(CCCNC(=O)CCNC(=O)Cn1cnc2ccccc2c1=O)c1ccccc1 | 0.554 |
| CC(=O)CC1(O)C(=O)N(Cc2ccccc2)c2ccccc21 (stereo not given) | 0.034 |
| CCC(=O)NC(c1cccs1)c1cc([N+](=O)[O-])c2cccnc2c1O (stereo not given) | -0.0253 |
| CCCCn1ccnc1C(=O)c1cc(S(=O)(=O)N2CCOCC2)ccc1C | -0.0858 |
| COc1ccc(Nc2ccc(S(=O)(=O)N3CCCCC3)cc2[N+](=O)[O-])cc1Cl | 0.547 |
| O=C(COc1ncnc2sccc12)N1CCc2ccccc2C1 | 0.0441 |
| CCn1c(-c2ccc(C)cc2)n[nH]c1=S | -0.192 |
| O=C(NC(C(=O)O)c1ccccc1)c1ccccc1 (stereo not given) | 0.488 |
| Cc1ccc(S(=O)(=O)N(CCC(=O)O)Cc2ccc(Cl)cc2)cc1 | -0.125 |
| CC(OC(=O)CN1C(=O)C2CCCCC2C1=O)C(=O)Nc1ncc(Cl)cc1Cl (stereo not given) | 0.031 |
| CCCCOCCCNC(=O)/C=C/c1ccccc1Cl | -0.149 |
| CC(=O)NC(c1cccs1)c1cc([N+](=O)[O-])c2cccnc2c1O (stereo not given) | -1.44 |
| CCOc1ccc(N2C(=O)CC(Sc3nc(C)cc(C)c3C#N)C2=O)cc1 (stereo not given) | 0.15 |
| CC(C)(C)c1ccccc1OCCCCN1CCCC1 | 2.06 |
| CC1CCc2c(sc(NC(=O)COC(=O)c3ccccc3NCc3ccco3)c2C#N)C1 (stereo not given) | -0.152 |
| CC(C)C(=O)NCCc1nc2ccccc2n1C | 0.0935 |
